Sampled rows, rich in hits. Any-hit rate of the full collection: about 12%.
WT yeast gro inh: growth inhibition of WT yeast, mitochondrial fusion screen; AID 1362; mitochondrial fusion phenotypic screen, WT strain; inhibition, % at 10 µM; hit rate 2.1% among 190,000; in the data active = inhibition above about 58%; tested in S. cerevisiae
CHOP inhibitor: blocks CHOP induction under ER stress. CHO-K1 CHOP-promoter luciferase, tunicamycin-induced, 15-18 h. hit rate 3.8% among 220,000. inhibition, % at 10 µM;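 active = compounds that reduced the stress-induced luciferase reporter signal by more than about 70% of percent inhibition, limit read from the data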;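 note: 0% = tunicamycin plus vehicle and 100% = wells without tunicamycin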
L major viab: Leishmania major promastigote growth inhibition; Leishmania major promastigotes, resazurin fluorescence viability; inhibition, % at 10 µM; hit rate 9% among 200,000; AID 1063; in the data active = inhibition above about 50%;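 note: promastigotes grown with compound for 44 hours at 28 °C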
Arbovirus anti: antivirals against arbovirus infection; arbovirus infection cell-based antiviral screen; inhibition, % at 10 µM; hit rate 0.37% among 200,000; in the data active = inhibition above about 30%
An asterisk follows results filed as active; . = no result shown.

SMILES	WT yeast gro inh	CHOP inhibitor	L major viab	Arbovirus anti
CCN1CCCC(OC(=O)c2cc(-c3ccc(C)cc3)nc3ccccc23)C1 (centres undefined)	30	29	84*	-6
O=C1N/C(=C/c2ccc(Br)cc2)C(O)=C1C=NCc1ccccc1	-4	-16	79*	-31
COc1ccc(-n2cc(CNCCc3cscn3)c(-c3ccccc3Cl)n2)cc1	5	4	17	-17
O=C(c1ccccc1F)N1CCCC(C(=O)N2CCc3ccccc3C2)C1 (centres undefined)	.	8	.	.
FC(F)(F)c1cccc(NC(=S)N(CCCN2CCCC2)Cc2cccn2Cc2ccc(Cl)cc2)c1	95	49	100*	-33
COc1ccc(-c2nn3c(-c4ccncc4)nnc3s2)cc1OC	.	.	0	.
C=CCc1ccc(OCCOCCN(C)C)c(OC)c1	6	20	38	-2
COc1cccc(-c2nc(-c3ccc4c(c3)-c3ccccc3S4(=O)=O)c(-c3ccccc3)[nH]2)c1OC	5	14	57*	0
CCOC(=O)N1CCC(N2CCN(S(=O)(=O)c3ccc(C)cc3)CC2)CC1	1	-12	85*	12
COc1cccc(-n2c(=O)n(Cc3ccccc3)c(=O)c3[nH]cnc32)c1	.	-8	.	.
Cc1cccc(Cn2c(Cc3ccccc3)nc3ccccc32)c1	72*	37	92*	-11
Cc1ccc2cc(C)c3nnc(SCC(=O)Nc4nc5c(s4)CCCC5)n3c2c1	-25	83*	13	-5
CCCCCCCCCCCCCCCCOCC(COCC(F)(F)F)OP(=O)(O)OCO (centres undefined)	.	-5	.	.
Cc1cc(NC(=O)c2ccc3nc(-c4ccccc4)c(-c4ccccc4)nc3c2)no1	2	78*	-2	-26
Cc1cc(C)n(CC(O)CN2c3ccccc3Sc3ccccc32)n1 (centres undefined)	73*	29	27	-7
O=C(/C=C/c1ccc(Br)cc1)NC(=S)NNC(=O)c1ccco1	5	76*	3	-6
CC(C)c1nc(SCC(=O)Nc2cccc(C(F)(F)F)c2)c2c(=O)n(C)c(=O)n(C)c2n1	21	70*	6	-6
Cc1ccc(/C=C/C(=O)c2ccccc(=O)c2O)c(C)c1	0	77*	81*	-23
COC(=O)c1ccc(CNCC(=O)Nc2ccc(C(=O)OC)cc2)cc1	-2	20	-4	9
Cc1ccc2nc(-c3ccsc3)c(NC3CCCC3)n2c1	28	6	35	-3
O=C(NC1CC1)C1=COCCO1	8	44	-1	7
OC(COC(c1ccccc1)c1ccccc1)CN1CCOCC1 (centres undefined)	14	-9	3	11
N#CCCN(Cc1cccnc1)C(=S)Nc1ccc(OC(F)F)cc1	-10	-5	-6	31*
C=CCC1(C#N)C(SC)=NC2=C(C(=O)CC(C)(C)C2)C1c1ccc(Br)cc1 (centres undefined)	74*	16	21	14
CC(=O)C1=C(O)CCCC1=NCc1nc2ccccc2[nH]1	-1	-21	8	5
SMILES	WT yeast gro inh	CHOP inhibitor	L major viab	Arbovirus anti
O=C(Nc1ccc(-c2csnn2)cc1)C(Cl)(Cl)Cl	.	-3	.	.
Cn1cc(CN(CCO)Cc2cccs2)c(-c2ccccc2F)n1	-21	9	-1	5
O=C(CCSc1nc2ccccc2s1)N/N=C/c1c(O)ccc2ccccc12	-16	56	58*	-32
COCCn1cnc2c1c(=O)n(CC(=O)Nc1cc(C)on1)c(=O)n2Cc1ccccc1	-7	9	0	6
CCOC(=O)c1c(NC(=O)CN2CCN(C)CC2)sc(C(=O)Nc2ccccc2)c1C	6	-28	99*	-20
C=CCn1c2ccccc2c2nnc(SCc3ccc4nonc4c3)nc21	25	34	3	-14
Cc1cccc(C)c1NC(=S)N(CCN(C)C)C(C)c1ccccn1 (centres undefined)	6	12	2	4
O=[N+]([O-])c1ccc(NCc2ccc(Cl)cc2)nc1	.	-11	.	.
S=C(Nc1ccccc1Cl)N(Cc1ccccc1)Cc1ccccn1	64*	12	18	5
Cc1nc(N2CCC(C)CC2)c2nnn(Cc3ccccc3)c2n1	56	2	1	-22
O=S(=O)(Nc1ccc2c(c1)oc1ccccc12)N1CCCC1	-28	67	5	-10
COc1cc(OC)cc(C(=O)NCC(=O)OCC(=O)N2CC(C)CC(C)C2)c1 (centres undefined)	0	11	-9	16
Cc1cc(C)nc(NC2=NCC(=O)N2CCc2c[nH]c3ccccc23)n1	-6	-11	-8	10
CC(=O)Nc1cc([N+](=O)[O-])ccc1N1CCOCC1	9	-1	8	0
COc1ccc(NC2c3ccccc3C(=O)N2Cc2ccc3c(c2)OCO3)cc1 (centres undefined)	.	32	.	.
Cc1ccc2nc(/C(C#N)=C\c3cc(C)n(-c4cccc([N+](=O)[O-])c4)c3C)[nH]c2c1	22	-16	85*	-21
Cc1ccc(CNC(=O)c2csc3c2CCCCC3)cc1	-5	39	-1	3
COc1ccc(N2CC(O)(c3ccc(OC(F)F)cc3)[N+]3=C2CCCC3)cc1 (centres undefined)	-2	-11	-4	1
C#CCOCCOCCOCCNc1nc(N2CCOCC2)nc(N2CCN(C(=O)Cn3cc(CC(C)O)nn3)CC2)n1 (centres undefined)	-7	3	-4	-6
CC(C)(C)c1[nH]nc2c1C(C1C=CCCC1)C(C#N)=C(N)O2 (centres undefined)	7	83*	83*	12
O=C(c1ccccc1F)N1CCN(c2cccc(C(F)(F)F)c2)CC1	20	74*	-4	-11
c1ccc2c(c1)[nH]c1c(N3CCOCC3)ncnc12	-2	0	15	7
CCOC(=O)C1CCCN(c2ccc(NC(=O)c3snc4c(=O)[nH]c(C)nc34)cc2)C1 (centres undefined)	12	-17	-2	11
Cc1ccccc1N1C(=O)C2C3CC(=O)C(c4ccccc43)C2C1=O (centres undefined)	-8	17	-4	5
C=CCNC(=O)c1ccccc1NC(=O)c1ccc(Cl)c(S(=O)(=O)Nc2ccccc2)c1	-10	35	58*	-19
SMILES	WT yeast gro inh	CHOP inhibitor	L major viab	Arbovirus anti
S=C(NCCN1CCOCC1)Nc1cccc2ccccc12	1	2	67*	6
CC(NC(=O)C1CCCN1S(=O)(=O)c1ccc2c(c1)n(C)c(=O)c(=O)n2C)c1ccccc1 (centres undefined)	.	16	.	.
CC(=O)N1C=Cc2c(c(C)c3c([nH]c4ccccc43)c2C)C1	.	22	.	.
CCOc1ccc(NC(=O)c2ccc(NC(=O)c3cn4c5c(c(N6CCN(C)CC6)c(F)cc5c3=O)OCC4C)cc2)cc1 (centres undefined)	-3	35	93*	-25
CC(C)Cn1c(SCC(=O)N2CCCCC2)nc2ccccc2c1=O	-1	6	24	-15
CCOc1ccccc1C(=O)Nc1cc(OC)ccc1OC	63*	39	18	-9
CCN(C(=O)COC(=O)c1ccccc1NC(=O)c1ccco1)C1CCS(=O)(=O)C1 (centres undefined)	5	-6	-3	-2
CC(=O)c1nc(N2C(=O)CC(Cc3cc(C)cc(C)c3)C2=O)sc1C (centres undefined)	1	16	54*	1
COc1ccc(CNC(=O)CN(c2ccccc2)S(=O)(=O)c2ccccc2[N+](=O)[O-])cc1	-8	-5	0	8
O=C(Nc1cc(C(F)(F)F)ccc1N1CCOCC1)c1cccc(F)c1	-23	76*	-5	-3
CCOC(=O)c1c(CN2CCC(C)CC2)n(C)c2cc(Br)c(OC)cc12	.	36	.	.

Bioassay records as filed in PubChem BioAssay.
